Assay results reported in PubChem BioAssay AID1159580 (chemical genetic matrix, 2015).
The whole screen tested about 5,500 compounds, of which about 2,000 (36%) were called active. Not shown: some 18% with an inconclusive outcome. Rule as the data show it: active = normalized growth mostly below about 0.91 (no sharp cut-off); inconclusive = no clear call, values can overlap the other calls; inactive = mostly above about 0.92. Some of the results follow.

Test: chemical genetic growth profiling, strain panel (AID 1159580);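 also: tested at 20 µM; growth read once vehicle control cultures reached saturation at 30 °C; 1 = growth at the plate median or of vehicle wells; lower values mean less growth of the strain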
Details: S. cerevisiae deletion strains, growth OD

Measured: normalized growth

C[N+](C)(CCOc1ccccc1)Cc1ccccc1
active: locus YHR079C, strain IRE1, stronger effect = lower value 0.844 | locus YJL095W, strain BCK1, stronger effect = lower value 0.869 | locus YJR066W, strain TOR1, stronger effect = lower value 0.799 | locus YLR113W, strain HOG1, stronger effect = lower value 0.805 | locus YNL183C, strain NPR1, stronger effect = lower value 0.788 | locus YPL256C, strain CLN2, stronger effect = lower value 0.812
inactive: locus YHR030C, strain SLT2, stronger effect = lower value 0.888 | locus YOR231W, strain MKK1, stronger effect = lower value 0.887
